Measurements reported in ChEMBL document CHEMBL4513216, “Probing the Open Global Health Chemical Diversity Library for Multistage-Active Starting Points for Next-Generation Antimalarials” (ACS Infect Dis, 2020).
Among all 68,000 compounds or so, about 2,700 (4%) showed an effect of 50% or more. The sample holds strong results, similar compounds and a random draw of the others, so the mix is not that of the screen.

tested on: Plasmodium berghei; assay: Screen against P. berghei liver stage (PbLuc), transformed with Luciferase, at 2uM; assay type: functional, HepG2; details: tested at 2 uM

**Q.** `CCOC(=O)[C@]12CCCN(Cc3nccs3)C[C@H]1CN(C(C)C)C2` was tested. Which INHIBITION did it give?
**A.** 34.47%

**Q.** `Cc1noc(C)c1CN1C(=O)[C@@H]2CC[C@H]1CN(Cc1cccnc1N)C2` was tested. Which INHIBITION did it give?
**A.** 31.38%

**Q.** For `O=C(CC1Cn2ncnc2NC1=O)Nc1cccc(C(F)(F)F)c1` (stereo not drawn), which INHIBITION is on record?
**A.** 0%

**Q.** How did the INHIBITION turn out when `O=S1(=O)C[C@@H]2[C@H](C1)N(Cc1cccc(O)c1)CCN2CC1CC1` was run?
**A.** 59.94%

**Q.** `O=C(c1ccoc1)N1CCCC2(CCC(=O)N2Cc2ccncc2)C1` (stereo not drawn) was tested. Which INHIBITION did it give?
**A.** 3.56%

**Q.** `CNC(=O)CCS(=O)(=O)Cc1cc(Cl)c2c(c1)OCCCO2` was tested. Which INHIBITION did it give?
**A.** 19%

**Q.** Which INHIBITION does the source give for `CCn1nc(C)c(CNCCn2cc(C)cn2)c1C` here?
**A.** -0.98%

**Q.** `Cc1occc1CNC(=O)C1(C)CCCN1C(=O)c1ccccc1` (stereo not drawn) was tested. Which INHIBITION did it give?
**A.** 22.34%

**Q.** For `Cc1ccc(C)n1-c1ccsc1C(=O)NCC(=O)N1CCCC1`, which INHIBITION is on record?
**A.** 36.34%

**Q.** For `CCN(Cc1nccn1C)C(=O)c1ccc(NCc2ccccc2)nc1`, which INHIBITION is on record?
**A.** 8.89%

**Q.** `Cc1ccc(CCC(C)NC2CCN(C(N)=O)CC2)cc1` (stereo not drawn) was tested. Which INHIBITION did it give?
**A.** -5.43%

**Q.** `NC1CCc2c(ccc(=O)n2CC2CC2)C1` (stereo not drawn) was tested. Which INHIBITION did it give?
**A.** 24.86%

**Q.** With `CCc1nc(CC2CN(c3ncnc4sc(C)c(C)c34)CCO2)no1` (stereo not drawn) as the compound, how does the INHIBITION read?
**A.** -7.81%

**Q.** Which INHIBITION does the source give for `CN(Cc1ccco1)[C@@H]1CN(Cc2ccncc2)C[C@@H]2CCCO[C@@H]21` here?
**A.** 60.93%

**Q.** `COCC[C@]1(O)CCN(Cc2nc(C)c(C)s2)C[C@H]1C` was tested. Which INHIBITION did it give?
**A.** 11.48%

**Q.** For `CC(C)(C)OC(=O)NCCNC(=O)c1ccc2cc[nH]c2c1`, which INHIBITION is on record?
**A.** 13.72%

**Q.** `CS(=O)(=O)Cc1ccc(Cl)cc1NCc1ccccc1F` was tested. Which INHIBITION did it give?
**A.** 0.13%

**Q.** For `O=C1O[C@@H]2CN(C3CCOCC3)C[C@@H]2N1CCc1cccc(Cl)c1`, which INHIBITION is on record?
**A.** 19.46%

**Q.** With `C=C(C)CNC1CCCN(Cc2noc(C3CC3)n2)C1` (stereo not drawn) as the compound, how does the INHIBITION read?
**A.** -36.58%

**Q.** For `Cc1n[nH]c2c1C(c1ccc(Cl)cc1)SCC(=O)N2` (stereo not drawn), which INHIBITION is on record?
**A.** 47.85%

**Q.** Which INHIBITION does the source give for `CC(C)C(=O)NC1CC2(CCN(CC(=O)N(C)C)CC2)c2ccccc21` (stereo not drawn) here?
**A.** -0.91%

**Q.** With `O=C(c1cccc2c1OCCO2)N1CCCCC1Cn1cccn1` (stereo not drawn) as the compound, how does the INHIBITION read?
**A.** -46.81%

**Q.** How did the INHIBITION turn out when `CCN(CC)C(=O)CCc1c(C)nc2cc(O)nn2c1C` was run?
**A.** 18.97%

**Q.** `Cc1cc(C)c2c(N3CCC(C(=O)N4CCCC4)CC3)ncnc2n1` was tested. Which INHIBITION did it give?
**A.** 36.74%

**Q.** Which INHIBITION does the source give for `Cn1nc(C2CC2)c2c1NC(=O)CC2c1cc(CN2CCCC2)cs1` (stereo not drawn) here?
**A.** 73.26%

**Q.** With `CC(=O)N1CCC2(CC1)CN(CC(C)C)CC21CCNC1=O` (stereo not drawn) as the compound, how does the INHIBITION read?
**A.** 63.35%

**Q.** For `Cc1nc(O)c2nnn(C[C@H]3CCCN3C(=O)C3CCCC3)c2n1`, which INHIBITION is on record?
**A.** 50.32%

**Q.** With `Cn1c(CCNC(=O)C2CCCN(C3CCOCC3)C2)n[nH]c1=O` (stereo not drawn) as the compound, how does the INHIBITION read?
**A.** -36.65%
